From the supplement of paper PMC10515830 come the findings set out here.

Counter-ions that a name gives are not always drawn.

Conditions in all cases: 10 µM; exposure time 6 h
Test [1] deals with Danio rerio larvae (5 dpf). In words: difference in excitability vs DMSO (percentage points); higher = more excitable than DMSO. A digest of the protocol:
(§1)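 Wild-type zebrafish larvae at 5 dpf were kept in 96-well plates and exposed for 6 h to 100 µL egg water holding library compound at a final concentration of 10 µM. From 3 h into exposure, the plates were held at 28.5 ℃ and photographed every 6 s through a 3-h programme of moving lines and 100 ms, 400Hz tones. Each behaviour was scored by Z-LaP Tracker, a DeepLabCut model, and averaged over 48 larvae per compound. Every value gives the compound mean minus the vehicle control mean, in percentage points.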

In test [2] the test system is Danio rerio larvae (5 dpf). The test is described as follows: difference in startle response vs DMSO (percentage points); higher = stronger startle than DMSO. A digest of the protocol:
as §1

For test [3], the system named is Danio rerio larvae (5 dpf). The test is described as follows: difference in activity during first hour vs DMSO (percentage points); higher = more activity than DMSO. A digest of the protocol: as §1
Test [4] concerns Danio rerio larvae (5 dpf). The test is described as follows: difference in habituation to acoustic stimuli vs DMSO (percentage points); higher = more habituation than DMSO. A digest of the protocol:
as §1

The subject of test [5] is Danio rerio larvae (5 dpf). In words: difference in combined optomotor response to red, green and blue moving lines vs DMSO (percentage points); higher = stronger optomotor response than DMSO. In short, it runs like this: as §1

In turn, `CN(C)CCCN1c2ccccc2Sc2ccc(Cl)cc21` [Chlorpromazine (hydrochloride)] yielded a difference in excitability in test [1] of 12.6. Further, in test [2], the “difference in startle response” value was -0.58. The “difference in activity during first hour” value in test [3] turned out to be 13.4. Further, the “difference in habituation to acoustic stimuli” value (shortened to “difference in habituation”) in test [4] was -8.52. In test [5], the difference was found to be 6.64.
As to `Nc1cccc2c1C(=O)N(C1CCC(=O)NC1=O)C2=O` (stereo not given) [Pomalidomide], the difference in excitability in test [1] was 0.1. Besides, in test [2], the “difference in startle response” value was 2.2. In test [3], the “difference in activity during first hour” value is 0.787. In addition, the “difference in habituation” value in test [4] worked out at 2.64. Besides, the difference in test [5] was found to be 1.26.
For `C[C@](N)(Cc1ccc(O)c(O)c1)C(=O)O` [L-(-)-α-Methyldopa], in that order: 2.76, -2.74, 3.45, -1.83 and 6.
With `COC(=O)N[C@H](C(=O)N[C@@H](Cc1ccccc1)[C@@H](O)CN(Cc1ccc(-c2ccccn2)cc1)NC(=O)[C@@H](NC(=O)OC)C(C)(C)C)C(C)(C)C` [Atazanavir], in test [1], the difference in excitability was -0.672. Also, the “difference in startle response” value in test [2] was -1.55. In test [3], the “difference in activity during first hour” value is -1.56. In addition, the “difference in habituation” value in test [4] was -0.953. Also, the difference in test [5] is 2.7.
For `COC(=O)CCc1ccc(OCC(O)CNC(C)C)cc1` (stereo not given) [Esmolol (hydrochloride)], in that order: -2.69, 4.98, 5.19, -2.83 and 10.6.
Regarding `Cc1ccnc2c1NC(=O)c1cccnc1N2C1CC1` [Nevirapine], in test [1], the difference in excitability is 0.772. Also, the “difference in startle response” value in test [2] is 3.61. In addition, the “difference in activity during first hour” value in test [3] is -2.89. Further, in test [4], the “difference in habituation” value is -2.11. Further, the difference in test [5] is -3.5.
For `CCNC(=O)CCC/C=C\C[C@@H]1[C@@H](/C=C/[C@@H](O)CCc2ccccc2)[C@H](O)C[C@@H]1O` [17-phenyl trinor Prostaglandin F2α ethyl amide], in that order: 12.5, -5.26, 14.8, -0.264 and 7.13.
The like results for `C[C@]12C=CC(=O)C=C1CC[C@@H]1[C@@H]2C(=O)C[C@@]2(C)[C@H]1CC[C@]2(O)C(=O)CO` [Prednisone] were, in that order, 14.1, 2.97, -14.4, 6.62 and -4.57.
The like results for `Cc1ccc([C@@H]2O[C@H](CO)[C@@H](O)[C@H](O)[C@H]2O)cc1Cc1ccc(-c2ccc(F)cc2)s1` [Canagliflozin] were, in that order, 1.05, -3.92, 3.63, 3.27 and 5.53.
`O=C1CCc2ccc(OCCCCN3CCN(c4cccc(Cl)c4Cl)CC3)cc2N1` [Aripiprazole] displayed a difference in excitability in test [1] of 14.5. In addition, the “difference in startle response” value in test [2] is 5.72. The “difference in activity during first hour” value in test [3] was found to be 12.4. In test [4], the “difference in habituation” value was -8.81. Also, the difference in test [5] was -3.23.
For `CCCCCCCCCCCCCCCC(=O)OC/C=C(C)/C=C/C=C(C)/C=C/C1=C(C)CCCC1(C)C` [Retinyl Palmitate], in that order: 6.81, 5.22, 3.08, 2.4 and -4.44.
The like results for `CCN(CCO)CCCC(C)Nc1ccnc2cc(Cl)ccc12` (stereo not given) [Hydroxychloroquine (sulfate)] were, in that order, 10.2, 0.589, -2.91, 4.81 and -3.68.
For `CN(C)CCC=C1c2ccccc2C=Cc2ccccc21` [Cyclobenzaprine (hydrochloride)], the difference in excitability in test [1] is 17.5. For the same compound, the “difference in startle response” value in test [2] was -6.94. Further, the “difference in activity during first hour” value in test [3] was 6.26. The “difference in habituation” value in test [4] was -8.81. Also, the difference in test [5] is 14.9.
In the case of `C#Cc1cccc(Nc2ncnc3cc(OCCOC)c(OCCOC)cc23)c1` [Erlotinib], the difference in excitability in test [1] was 4.3. In test [2], the “difference in startle response” value was -6.74. Also, the “difference in activity during first hour” value in test [3] was -6.91. Moreover, the “difference in habituation” value in test [4] is -0.321. In test [5], the difference was -4.8.
For `CC(=O)S[C@@H]1CC2=CC(=O)CC[C@]2(C)[C@H]2CC[C@@]3(C)[C@@H](CC[C@@]34CCC(=O)O4)[C@H]12` [Spironolactone], in that order: 2.95, -1.12, 0.438, -0.129 and -0.69.
The like results for `Cc1cn(-c2cc(NC(=O)c3ccc(C)c(Nc4nccc(-c5cccnc5)n4)c3)cc(C(F)(F)F)c2)cn1` [Nilotinib] were, in that order, 28.8, -3.62, -6.05, -1.02 and -2.49.
Regarding `CN1C(=O)OC(C)(C)C1=O` [Trimethadione], the difference in excitability in test [1] worked out at 6.43. The “difference in startle response” value in test [2] was found to be 11.1. In test [3], the “difference in activity during first hour” value is -6. Also, in test [4], the “difference in habituation” value came to 3.86. For the same compound, in test [5], the difference was -0.0394.
In turn, `COc1cc2nc(N(C)CCCNC(=O)C3CCCO3)nc(N)c2cc1OC` (stereo not given) [Alfuzosin (hydrochloride)] gave a difference in excitability in test [1] of 9.01. The “difference in startle response” value in test [2] is 2.43. Moreover, the “difference in activity during first hour” value in test [3] was found to be 5.63. The “difference in habituation” value in test [4] is -6.84. Also, in test [5], the difference came out at 1.55.
The like results for `CC(C)N(CCCCOCC(=O)NS(C)(=O)=O)c1cnc(-c2ccccc2)c(-c2ccccc2)n1` were, in that order, 11.4, 6.8, -3.12, 5.08 and 2.84.
The like results for `CCCCC(C)(O)C/C=C/[C@H]1[C@H](O)CC(=O)[C@@H]1CCCCCCC(=O)OC` (mixture of isomers) [Misoprostol] were, in that order, 9.78, 0.222, -2.79, 7.1 and -1.41.
The like results for `O=C(O[C@H]1CN2CCC1CC2)N1CCc2ccccc2[C@@H]1c1ccccc1` [Solifenacin (succinate)] were, in that order, 3.16, -8.09, 25.6, -1.09 and 1.96.
`CO[C@@]1(NC(=O)Cc2cccs2)C(=O)N2C(C(=O)O)=C(COC(N)=O)CS[C@@H]21` [Cefoxitin (sodium salt)] had a difference in excitability in test [1] of 2.72. Besides, in test [2], the “difference in startle response” value was 3.22. Also, the “difference in activity during first hour” value in test [3] turned out to be 3. Moreover, in test [4], the “difference in habituation” value came out at 1.06. The difference in test [5] is 10.4.
In turn, `CCCCC[C@](C)(O)/C=C/[C@@H]1[C@@H](C/C=C\CCCC(=O)O)[C@@H](O)C[C@H]1O` [15(S)-15-methyl Prostaglandin F2α] came in with a difference in excitability in test [1] of 1.12. In test [2], the “difference in startle response” value was determined as 0.545. Besides, in test [3], the “difference in activity during first hour” value worked out at 22.8. In test [4], the “difference in habituation” value worked out at 1.43. Also, the difference in test [5] turned out to be 5.47.
The like results for `CCOC(=O)[C@H](CCc1ccccc1)N[C@@H](C)C(=O)N1CCC[C@H]1C(=O)O` [Enalapril (maleate)] were, in that order, 0.733, 3.17, -0.995, -3.38 and 7.06.
